Some test systems named below: NCI-H23 lung; NCI-H226 lung; NCI-H322M lung; HOP-62 NSCLC; NCI-H460 lung; HOP-92 NSCLC; NCI-H522 lung; A549/ATCC NSCLC; 786-0 renal; COLO 205 colon; DU-145 prostate; K-562 leukemia; MALME-3M melanoma; MDA-MB-231 breast; SF-268 CNS; SF-295 CNS; SF-539 CNS; UACC-257 melanoma; M14 melanoma.
Experiment in all cases: NCI-60 one-dose screen, 48 h (100 = growth as untreated, 0 = no growth, -100 = all killed)
What all share (conditions): 10 µM unless noted

Molecules are shown by their SMILES. The panel holds about 83,000 compounds, 20% with a hit somewhere; the sample as a whole holds those more often.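 Note: values are percent growth. 100 is the growth of untreated cells, values between 100 and 0 indicate rising inhibition; between -100 and 0 indicates cell death.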 Values without a mark were called inactive. Calls of active or inactive are those of the source. Rule for the calls: active = growth percent below 10; inactive = the rest.

As to `COc1cc2ncnc(Nc3ccc(C(=O)/C=C/c4ccc(C(F)(F)F)cc4F)cc3)c2cc1OC`, the growth is 99.5% with NCI-H23 lung; 92.7% in the test on NCI-H226 lung; 99.7% with NCI-H322M lung; 144% in the test with HOP-62 NSCLC; 108% with NCI-H460 lung; 113% in the test on HOP-92 NSCLC. In addition, the growth with NCI-H522 lung was 98.3%; in the test on A549/ATCC NSCLC, 95.2%; in the test on 786-0 renal it was 85.6%; in the test on COLO 205 colon, 160%; with DU-145 prostate, 107%; in the test with K-562 leukemia, 58.4%. Also, the growth was 106% with MALME-3M melanoma; 90.7% with MDA-MB-231 breast; 96.2% in the test with SF-268 CNS; 95.8% in the test on SF-295 CNS; 93.7% in the test on SF-539 CNS; 111% in the test on UACC-257 melanoma. Further, the growth in the test with M14 melanoma is 97.9%.
Regarding `ClCC1(Cn2cnc3c(Cl)nc(Cl)nc32)COC1`, the growth in the test on NCI-H23 lung was 69.1%; in the test with NCI-H226 lung, 87.7%; in the test with NCI-H322M lung, 100%; with HOP-62 NSCLC, 103%; in the test with NCI-H460 lung, 86.5%; with HOP-92 NSCLC, 73.1%. Besides, the growth with NCI-H522 lung was 71.9%; with A549/ATCC NSCLC it was 57.5%; in the test on 786-0 renal it was 88.4%; in the test on COLO 205 colon, 80.2%; in the test on DU-145 prostate, 67.8%; in the test with K-562 leukemia, 64.7%. For the same molecule, the growth with MALME-3M melanoma is 102%; in the test on MDA-MB-231 breast it was 80.4%; in the test with SF-268 CNS, 78%; in the test with SF-295 CNS, 88.8%; in the test with SF-539 CNS, 103%; in the test on UACC-257 melanoma it was 75.8%. The growth in the test on M14 melanoma was 62.6%.
Take `S=c1[nH]cccc1-c1nnc2n1Nc1nc3ccccc3cc1CS2`: the growth with NCI-H23 lung is 90.7%; with NCI-H226 lung it was 91.1%; with NCI-H322M lung, 101%; in the test with HOP-62 NSCLC, 90.1%; in the test on NCI-H460 lung it was 99.6%; with HOP-92 NSCLC, 99.5%. Moreover, the growth in the test on NCI-H522 lung is 89%; with A549/ATCC NSCLC it was 110%; in the test with 786-0 renal it was 100%; in the test on COLO 205 colon, 111%; with DU-145 prostate, 120%; in the test on K-562 leukemia, 99.5%. Further, the growth in the test on MALME-3M melanoma was 97.1%; with MDA-MB-231 breast it was 92.9%; in the test with SF-268 CNS, 101%; in the test with SF-295 CNS it was 112%; in the test with SF-539 CNS it was 96.1%; with UACC-257 melanoma, 110%. The growth in the test on M14 melanoma is 101%.
Turning to `C[C@]12CCc3nc(Nc4cccc(O)c4)sc3C1=CC[C@@H]1[C@@H]2CC[C@]2(C)/C(=N\NC(N)=S)CC[C@@H]12`, the growth was 57.3% with NCI-H23 lung; 91.8% in the test on NCI-H226 lung; 73.5% with NCI-H322M lung; 32% in the test on HOP-62 NSCLC; 21.3% in the test on NCI-H460 lung; 52.1% in the test with HOP-92 NSCLC. Further, the growth in the test on NCI-H522 lung was -12.2% (active); in the test with A549/ATCC NSCLC, 59.3%; in the test with 786-0 renal, -36% (active); in the test on COLO 205 colon, 42.7%; in the test on DU-145 prostate, 8.45% (active); with K-562 leukemia it was 3.19% (active). Also, the growth with MALME-3M melanoma was 39%; in the test with MDA-MB-231 breast, 26.2%; in the test on SF-268 CNS, 37.6%; in the test on SF-295 CNS, -34% (active); in the test on SF-539 CNS, -48% (active); with UACC-257 melanoma, 74%. Moreover, in the test on M14 melanoma, the growth was 31.1%.
Regarding `Clc1nc(Cl)c2ncn(CC3(Cn4cnc5c(Cl)nc(Cl)nc54)COC3)c2n1`, the growth in the test with NCI-H23 lung was -70.2% (active); in the test with NCI-H226 lung, -81.3% (active); in the test with NCI-H322M lung it was -100% (active); with HOP-62 NSCLC, -82.3% (active); in the test on NCI-H460 lung it was -65.5% (active); in the test with HOP-92 NSCLC, -91.9% (active). Moreover, the growth is -89.1% (active) in the test with NCI-H522 lung; -77% (active) with A549/ATCC NSCLC; -98.7% (active) with 786-0 renal; -76.6% (active) in the test with COLO 205 colon; -100% (active) with DU-145 prostate; -70.4% (active) in the test on K-562 leukemia. For the same molecule, the growth with MALME-3M melanoma was -69.8% (active); in the test with MDA-MB-231 breast it was -88.9% (active); in the test with SF-268 CNS it was -73.7% (active); in the test with SF-295 CNS, -83.6% (active); with SF-539 CNS, -93.4% (active); in the test on UACC-257 melanoma it was -90.9% (active). For the same molecule, the growth in the test with M14 melanoma was -92.7% (active).
Consider `COc1ccc(-c2nc(SCCC(C)C)nc(N/N=C(/C)c3ccc(C)cc3)c2C#N)cc1`, for which the growth in the test on NCI-H23 lung is 84.5%; in the test on NCI-H226 lung it was 91.7%; with NCI-H322M lung it was 87.4%; in the test with HOP-62 NSCLC it was 93.9%; in the test on NCI-H460 lung it was 99.7%; in the test with HOP-92 NSCLC, 62.2%. In addition, the growth in the test on NCI-H522 lung was 87.2%; in the test on A549/ATCC NSCLC, 99.3%; in the test on 786-0 renal, 102%; in the test with COLO 205 colon, 109%; in the test with DU-145 prostate, 104%; with K-562 leukemia, 94.6%. Moreover, the growth with MALME-3M melanoma is 103%; in the test with MDA-MB-231 breast, 71%; in the test with SF-268 CNS, 93.2%; in the test on SF-295 CNS, 97.7%; with SF-539 CNS, 86.9%; in the test with UACC-257 melanoma, 98%. The growth in the test on M14 melanoma is 90.4%.
Regarding `COc1ccc(C2=NN(C(C)=O)C(c3cn(Cc4ccc(Cl)cc4)c4ccccc34)C2)cc1` (configuration not stated), the growth with NCI-H23 lung is 73.3%; in the test with NCI-H226 lung, 67.6%; in the test with NCI-H322M lung, 83.1%; with HOP-62 NSCLC it was 85.7%; with NCI-H460 lung, 86.9%; in the test with HOP-92 NSCLC it was 61.2%. Also, the growth is 69.5% in the test with NCI-H522 lung; 64.6% in the test on A549/ATCC NSCLC; 89.4% with 786-0 renal; 115% in the test with COLO 205 colon; 97.4% in the test on DU-145 prostate; 52.6% in the test with K-562 leukemia. Also, the growth with MALME-3M melanoma was 72.2%; in the test on MDA-MB-231 breast, 78.7%; with SF-268 CNS, 79.9%; with SF-295 CNS it was 85.6%; with SF-539 CNS, 82.1%; in the test on UACC-257 melanoma, 81.7%. Further, in the test with M14 melanoma, the growth was 99.4%.
In the case of `O=C(CNCCO)Nc1ccc2ncnc(Nc3ccc(OCc4cccc(F)c4)c(Cl)c3)c2c1`, the growth in the test with NCI-H23 lung was 98.9%; in the test with NCI-H226 lung it was 93.8%; in the test on NCI-H322M lung it was 33.4%; with HOP-62 NSCLC it was 87%; with NCI-H460 lung it was 88.7%; in the test on HOP-92 NSCLC it was 55.8%. The growth in the test with NCI-H522 lung was 46.3%; with A549/ATCC NSCLC, 71.6%; in the test with 786-0 renal it was 69.6%; in the test with COLO 205 colon, 96%; with DU-145 prostate, 61.6%; in the test with K-562 leukemia, 27.8%. The growth in the test with MALME-3M melanoma was 98.2%; in the test with MDA-MB-231 breast it was 87.7%; in the test on SF-268 CNS, 78.1%; with SF-295 CNS it was 95%; with SF-539 CNS, 87.8%; with UACC-257 melanoma, 101%. Further, the growth in the test on M14 melanoma was 93.4%.
